# Assay results published in ChEMBL document CHEMBL1961873, “Compounds: GSK PKIS; Assays: Nanosyn kinase panel” (2012).
# Columns and labels:
# [1] = target: High affinity nerve growth factor receptor (Homo sapiens) (UniProt P04629); conditions: at 1 µM;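 further: each value is the mean percent inhibition of TRKA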
# [2] = target: BDNF/NT-3 growth factors receptor (Homo sapiens) (UniProt Q16620); conditions: at 0.1 µM
# [3] = target: BDNF/NT-3 growth factors receptor (Homo sapiens) (UniProt Q16620); conditions: at 1 µM
# [4] = target: NT-3 growth factor receptor (Homo sapiens) (UniProt Q16288); conditions: at 0.1 µM
# Chain of NT-3 growth factor receptor (Homo sapiens) (Q16288 32-839 limits assumed): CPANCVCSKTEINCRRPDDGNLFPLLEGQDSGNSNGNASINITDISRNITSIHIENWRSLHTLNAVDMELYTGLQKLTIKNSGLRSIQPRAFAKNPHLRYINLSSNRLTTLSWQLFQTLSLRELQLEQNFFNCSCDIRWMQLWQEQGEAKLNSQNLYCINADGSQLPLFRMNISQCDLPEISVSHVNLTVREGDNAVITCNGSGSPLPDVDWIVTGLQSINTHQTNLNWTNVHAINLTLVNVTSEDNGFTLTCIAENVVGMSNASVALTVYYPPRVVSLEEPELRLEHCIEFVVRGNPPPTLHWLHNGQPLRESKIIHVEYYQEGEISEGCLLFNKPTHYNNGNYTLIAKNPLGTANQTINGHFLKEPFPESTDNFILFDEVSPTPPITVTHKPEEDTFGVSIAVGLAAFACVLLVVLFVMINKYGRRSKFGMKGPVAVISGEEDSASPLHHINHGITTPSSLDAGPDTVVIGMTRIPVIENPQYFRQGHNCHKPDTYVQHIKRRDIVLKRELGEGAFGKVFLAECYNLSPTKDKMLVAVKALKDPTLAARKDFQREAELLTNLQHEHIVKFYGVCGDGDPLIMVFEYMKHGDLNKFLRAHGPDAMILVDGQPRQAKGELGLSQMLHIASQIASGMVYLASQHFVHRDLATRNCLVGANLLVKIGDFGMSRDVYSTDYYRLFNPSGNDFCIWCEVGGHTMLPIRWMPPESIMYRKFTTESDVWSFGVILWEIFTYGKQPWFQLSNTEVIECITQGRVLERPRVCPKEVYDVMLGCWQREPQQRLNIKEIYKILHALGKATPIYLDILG
# [5] = target: NT-3 growth factor receptor (Homo sapiens) (UniProt Q16288); conditions: at 1 µM
# [6] = target: T1, Tyrosine-protein kinase TXK (Homo sapiens) (UniProt P42681); conditions: at 0.1 µM
# T1 sequence (whole entry): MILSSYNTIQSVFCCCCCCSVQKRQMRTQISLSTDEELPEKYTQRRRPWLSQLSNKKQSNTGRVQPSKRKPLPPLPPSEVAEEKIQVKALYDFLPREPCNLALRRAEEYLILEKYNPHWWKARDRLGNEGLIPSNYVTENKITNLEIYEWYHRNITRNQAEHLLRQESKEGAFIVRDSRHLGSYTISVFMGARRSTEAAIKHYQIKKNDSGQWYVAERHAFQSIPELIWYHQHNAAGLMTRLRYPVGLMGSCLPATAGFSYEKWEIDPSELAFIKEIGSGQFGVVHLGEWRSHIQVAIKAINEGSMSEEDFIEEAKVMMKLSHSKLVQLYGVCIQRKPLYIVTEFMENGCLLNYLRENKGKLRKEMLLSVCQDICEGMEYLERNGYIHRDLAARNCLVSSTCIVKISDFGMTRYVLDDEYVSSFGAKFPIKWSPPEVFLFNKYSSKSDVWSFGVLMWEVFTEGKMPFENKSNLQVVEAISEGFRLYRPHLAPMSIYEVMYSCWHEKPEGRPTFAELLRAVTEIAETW
# [7] = target: T1, Tyrosine-protein kinase TXK (Homo sapiens); conditions: at 1 µM
# [8] = target: Non-receptor tyrosine-protein kinase TYK2 (Homo sapiens) (UniProt P29597); conditions: at 0.1 µM;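 further: each value is a mean of the inhibition readings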
# Chain of Non-receptor tyrosine-protein kinase TYK2 (Homo sapiens) (P29597 whole entry): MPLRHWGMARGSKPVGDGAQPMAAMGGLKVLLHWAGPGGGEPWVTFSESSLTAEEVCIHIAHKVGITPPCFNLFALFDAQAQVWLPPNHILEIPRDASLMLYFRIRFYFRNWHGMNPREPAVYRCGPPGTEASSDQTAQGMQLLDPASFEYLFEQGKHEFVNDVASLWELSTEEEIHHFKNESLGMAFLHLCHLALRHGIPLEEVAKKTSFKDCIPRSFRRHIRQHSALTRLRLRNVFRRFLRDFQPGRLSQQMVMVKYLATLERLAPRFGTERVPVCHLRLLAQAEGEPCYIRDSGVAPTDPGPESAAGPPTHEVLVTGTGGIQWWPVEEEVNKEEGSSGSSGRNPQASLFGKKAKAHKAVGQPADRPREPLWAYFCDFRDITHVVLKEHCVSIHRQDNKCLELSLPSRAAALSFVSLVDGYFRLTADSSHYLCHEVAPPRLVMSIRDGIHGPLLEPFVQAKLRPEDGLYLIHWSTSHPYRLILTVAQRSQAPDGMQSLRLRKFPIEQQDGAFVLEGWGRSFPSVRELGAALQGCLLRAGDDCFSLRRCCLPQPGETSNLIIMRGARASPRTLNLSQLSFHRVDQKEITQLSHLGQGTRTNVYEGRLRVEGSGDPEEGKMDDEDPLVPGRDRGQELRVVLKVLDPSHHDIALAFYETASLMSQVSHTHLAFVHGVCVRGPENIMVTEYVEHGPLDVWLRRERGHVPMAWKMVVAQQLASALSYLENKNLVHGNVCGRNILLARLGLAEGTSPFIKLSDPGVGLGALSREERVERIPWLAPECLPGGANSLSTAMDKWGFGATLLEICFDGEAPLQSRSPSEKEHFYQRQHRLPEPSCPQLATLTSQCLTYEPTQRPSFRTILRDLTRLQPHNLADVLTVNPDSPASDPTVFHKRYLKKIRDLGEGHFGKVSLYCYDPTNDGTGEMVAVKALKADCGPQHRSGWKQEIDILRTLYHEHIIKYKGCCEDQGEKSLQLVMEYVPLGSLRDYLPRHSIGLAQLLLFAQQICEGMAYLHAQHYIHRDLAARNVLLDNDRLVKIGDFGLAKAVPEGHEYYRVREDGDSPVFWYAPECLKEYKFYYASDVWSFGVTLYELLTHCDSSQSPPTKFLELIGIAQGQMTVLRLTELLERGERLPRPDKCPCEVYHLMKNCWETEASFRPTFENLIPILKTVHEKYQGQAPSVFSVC
# [9] = target: T2, Dual specificity protein kinase TTK (Homo sapiens) (UniProt P33981); conditions: at 1 µM;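 further: reported figures are mean TTK inhibition at 1 µM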
# T2 sequence (whole entry): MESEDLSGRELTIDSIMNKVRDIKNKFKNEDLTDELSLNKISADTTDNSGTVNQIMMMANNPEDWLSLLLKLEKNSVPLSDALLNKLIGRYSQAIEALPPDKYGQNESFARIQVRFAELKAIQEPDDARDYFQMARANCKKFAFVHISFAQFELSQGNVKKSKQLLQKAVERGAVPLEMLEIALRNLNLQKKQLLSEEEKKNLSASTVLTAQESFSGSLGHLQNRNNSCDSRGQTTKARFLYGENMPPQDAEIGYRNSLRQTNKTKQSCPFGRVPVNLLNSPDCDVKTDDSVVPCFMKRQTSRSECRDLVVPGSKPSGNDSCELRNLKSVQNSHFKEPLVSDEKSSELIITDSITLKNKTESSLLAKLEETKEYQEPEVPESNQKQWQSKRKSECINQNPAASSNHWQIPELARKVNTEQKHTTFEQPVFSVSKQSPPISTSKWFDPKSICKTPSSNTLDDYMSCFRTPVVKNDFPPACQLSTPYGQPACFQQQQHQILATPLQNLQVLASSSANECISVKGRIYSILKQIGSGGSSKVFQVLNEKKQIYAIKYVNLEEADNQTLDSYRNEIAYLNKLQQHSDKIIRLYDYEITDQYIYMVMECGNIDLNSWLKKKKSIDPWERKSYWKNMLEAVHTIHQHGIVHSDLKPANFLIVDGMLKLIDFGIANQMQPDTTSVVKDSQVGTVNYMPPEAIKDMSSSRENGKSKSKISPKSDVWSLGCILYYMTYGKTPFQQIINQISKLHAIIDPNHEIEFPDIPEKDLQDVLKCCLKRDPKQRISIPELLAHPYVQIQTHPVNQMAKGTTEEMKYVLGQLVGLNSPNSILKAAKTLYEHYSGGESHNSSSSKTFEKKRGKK
# [10] = target: T3, Aurora kinase A (Homo sapiens) (UniProt O14965); conditions: at 0.1 µM
# T3 sequence (whole entry): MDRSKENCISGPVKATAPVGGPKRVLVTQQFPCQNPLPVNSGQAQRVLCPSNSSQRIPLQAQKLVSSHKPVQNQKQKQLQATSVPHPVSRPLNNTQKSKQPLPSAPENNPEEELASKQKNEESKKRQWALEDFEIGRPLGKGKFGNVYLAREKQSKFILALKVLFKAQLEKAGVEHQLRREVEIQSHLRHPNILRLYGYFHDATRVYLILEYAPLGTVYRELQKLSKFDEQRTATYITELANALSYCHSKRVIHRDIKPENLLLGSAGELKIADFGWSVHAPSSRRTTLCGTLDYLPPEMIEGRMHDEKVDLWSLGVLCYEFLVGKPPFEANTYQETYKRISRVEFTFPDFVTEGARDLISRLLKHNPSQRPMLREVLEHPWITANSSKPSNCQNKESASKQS
# [11] = target: T3, Aurora kinase A (Homo sapiens); conditions: at 1 µM
# [12] = target: Aurora kinase B (Homo sapiens) (UniProt Q96GD4); conditions: at 0.1 µM
# Chain of Aurora kinase B (Homo sapiens) (Q96GD4 whole entry): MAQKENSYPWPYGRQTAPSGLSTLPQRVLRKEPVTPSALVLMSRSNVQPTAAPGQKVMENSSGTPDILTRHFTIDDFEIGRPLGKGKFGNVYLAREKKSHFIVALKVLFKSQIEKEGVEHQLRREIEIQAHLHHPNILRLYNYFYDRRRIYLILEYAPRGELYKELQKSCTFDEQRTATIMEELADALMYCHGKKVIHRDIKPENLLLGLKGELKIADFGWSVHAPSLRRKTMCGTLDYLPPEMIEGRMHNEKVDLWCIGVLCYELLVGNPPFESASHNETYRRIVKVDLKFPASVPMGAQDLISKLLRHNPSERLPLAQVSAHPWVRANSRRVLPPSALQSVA
# [13] = target: Aurora kinase B (Homo sapiens) (UniProt Q96GD4); conditions: at 1 µM
# [14] = target: T4, Aurora kinase C (Homo sapiens) (UniProt Q9UQB9); conditions: at 0.1 µM
# T4 sequence (whole entry): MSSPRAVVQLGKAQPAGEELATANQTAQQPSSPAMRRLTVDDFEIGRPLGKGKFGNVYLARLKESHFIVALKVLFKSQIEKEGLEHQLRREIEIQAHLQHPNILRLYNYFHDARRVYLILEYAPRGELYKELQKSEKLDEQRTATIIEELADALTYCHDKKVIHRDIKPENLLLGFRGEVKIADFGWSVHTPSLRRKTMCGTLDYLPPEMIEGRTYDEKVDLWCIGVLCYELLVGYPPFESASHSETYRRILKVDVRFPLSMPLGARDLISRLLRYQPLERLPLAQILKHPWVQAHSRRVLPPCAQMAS
# [15] = target: T4, Aurora kinase C (Homo sapiens); conditions: at 1 µM
# [16] = target: Serine/threonine-protein kinase 10 (Homo sapiens) (UniProt O94804); conditions: at 0.1 µM
# Chain of Serine/threonine-protein kinase 10 (Homo sapiens) (O94804 whole entry, looked up): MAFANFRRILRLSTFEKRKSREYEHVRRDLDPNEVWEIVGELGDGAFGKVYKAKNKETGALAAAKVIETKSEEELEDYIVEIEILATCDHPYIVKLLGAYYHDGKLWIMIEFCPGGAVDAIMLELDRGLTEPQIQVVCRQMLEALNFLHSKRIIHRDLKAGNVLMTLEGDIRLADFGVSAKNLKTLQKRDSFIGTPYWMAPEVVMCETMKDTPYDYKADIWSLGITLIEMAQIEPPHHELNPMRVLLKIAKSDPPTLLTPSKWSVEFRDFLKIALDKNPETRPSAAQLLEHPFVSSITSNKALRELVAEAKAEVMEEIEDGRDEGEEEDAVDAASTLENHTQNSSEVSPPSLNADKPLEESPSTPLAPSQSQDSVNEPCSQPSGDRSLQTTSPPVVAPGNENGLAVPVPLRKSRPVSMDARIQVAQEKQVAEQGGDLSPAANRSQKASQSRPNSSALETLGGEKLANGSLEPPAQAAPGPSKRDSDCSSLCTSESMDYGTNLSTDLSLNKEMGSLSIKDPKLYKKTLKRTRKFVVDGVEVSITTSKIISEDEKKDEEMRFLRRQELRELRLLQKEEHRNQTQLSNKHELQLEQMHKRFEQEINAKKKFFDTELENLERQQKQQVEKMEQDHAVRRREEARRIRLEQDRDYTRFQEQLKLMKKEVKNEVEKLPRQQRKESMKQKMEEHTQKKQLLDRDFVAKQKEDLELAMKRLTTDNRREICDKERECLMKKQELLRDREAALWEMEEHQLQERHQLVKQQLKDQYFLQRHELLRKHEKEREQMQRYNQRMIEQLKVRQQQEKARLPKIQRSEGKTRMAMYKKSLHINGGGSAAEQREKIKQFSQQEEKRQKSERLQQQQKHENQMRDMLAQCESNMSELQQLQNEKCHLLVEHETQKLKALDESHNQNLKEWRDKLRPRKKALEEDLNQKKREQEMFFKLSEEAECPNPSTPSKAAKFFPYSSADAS
# [17] = target: Serine/threonine-protein kinase 10 (Homo sapiens) (UniProt O94804); conditions: at 1 µM
# [18] = target: T5, Mitogen-activated protein kinase kinase kinase kinase 2 (Homo sapiens) (UniProt Q12851); conditions: at 0.1 µM
# T5 sequence (whole entry): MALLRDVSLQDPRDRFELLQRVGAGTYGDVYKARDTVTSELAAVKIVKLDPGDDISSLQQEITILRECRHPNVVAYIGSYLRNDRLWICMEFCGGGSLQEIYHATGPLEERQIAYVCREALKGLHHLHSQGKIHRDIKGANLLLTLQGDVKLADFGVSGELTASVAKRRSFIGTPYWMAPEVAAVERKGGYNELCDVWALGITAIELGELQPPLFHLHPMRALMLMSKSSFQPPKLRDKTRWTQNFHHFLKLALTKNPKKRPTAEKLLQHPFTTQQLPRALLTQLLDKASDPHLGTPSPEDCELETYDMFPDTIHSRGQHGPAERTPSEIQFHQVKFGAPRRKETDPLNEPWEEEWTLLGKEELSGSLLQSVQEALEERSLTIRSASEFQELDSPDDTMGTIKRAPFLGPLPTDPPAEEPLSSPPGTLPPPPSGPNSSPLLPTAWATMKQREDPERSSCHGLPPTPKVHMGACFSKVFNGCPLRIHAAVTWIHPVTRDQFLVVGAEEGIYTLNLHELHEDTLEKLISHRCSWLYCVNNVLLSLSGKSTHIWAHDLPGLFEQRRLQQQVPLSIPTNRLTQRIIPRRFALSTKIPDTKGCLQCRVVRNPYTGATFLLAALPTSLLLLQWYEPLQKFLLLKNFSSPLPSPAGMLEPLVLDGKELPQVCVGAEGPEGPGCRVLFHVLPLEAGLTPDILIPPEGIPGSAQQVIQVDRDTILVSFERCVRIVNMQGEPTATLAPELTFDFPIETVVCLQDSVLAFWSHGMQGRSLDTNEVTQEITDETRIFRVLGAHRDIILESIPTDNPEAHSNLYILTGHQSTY
# [19] = target: T5, Mitogen-activated protein kinase kinase kinase kinase 2 (Homo sapiens); conditions: at 1 µM
# [20] = target: Mitogen-activated protein kinase kinase kinase kinase 4 (Homo sapiens) (UniProt O95819); conditions: at 0.1 µM
# Chain of Mitogen-activated protein kinase kinase kinase kinase 4 (Homo sapiens) (O95819 2-1239 limits assumed): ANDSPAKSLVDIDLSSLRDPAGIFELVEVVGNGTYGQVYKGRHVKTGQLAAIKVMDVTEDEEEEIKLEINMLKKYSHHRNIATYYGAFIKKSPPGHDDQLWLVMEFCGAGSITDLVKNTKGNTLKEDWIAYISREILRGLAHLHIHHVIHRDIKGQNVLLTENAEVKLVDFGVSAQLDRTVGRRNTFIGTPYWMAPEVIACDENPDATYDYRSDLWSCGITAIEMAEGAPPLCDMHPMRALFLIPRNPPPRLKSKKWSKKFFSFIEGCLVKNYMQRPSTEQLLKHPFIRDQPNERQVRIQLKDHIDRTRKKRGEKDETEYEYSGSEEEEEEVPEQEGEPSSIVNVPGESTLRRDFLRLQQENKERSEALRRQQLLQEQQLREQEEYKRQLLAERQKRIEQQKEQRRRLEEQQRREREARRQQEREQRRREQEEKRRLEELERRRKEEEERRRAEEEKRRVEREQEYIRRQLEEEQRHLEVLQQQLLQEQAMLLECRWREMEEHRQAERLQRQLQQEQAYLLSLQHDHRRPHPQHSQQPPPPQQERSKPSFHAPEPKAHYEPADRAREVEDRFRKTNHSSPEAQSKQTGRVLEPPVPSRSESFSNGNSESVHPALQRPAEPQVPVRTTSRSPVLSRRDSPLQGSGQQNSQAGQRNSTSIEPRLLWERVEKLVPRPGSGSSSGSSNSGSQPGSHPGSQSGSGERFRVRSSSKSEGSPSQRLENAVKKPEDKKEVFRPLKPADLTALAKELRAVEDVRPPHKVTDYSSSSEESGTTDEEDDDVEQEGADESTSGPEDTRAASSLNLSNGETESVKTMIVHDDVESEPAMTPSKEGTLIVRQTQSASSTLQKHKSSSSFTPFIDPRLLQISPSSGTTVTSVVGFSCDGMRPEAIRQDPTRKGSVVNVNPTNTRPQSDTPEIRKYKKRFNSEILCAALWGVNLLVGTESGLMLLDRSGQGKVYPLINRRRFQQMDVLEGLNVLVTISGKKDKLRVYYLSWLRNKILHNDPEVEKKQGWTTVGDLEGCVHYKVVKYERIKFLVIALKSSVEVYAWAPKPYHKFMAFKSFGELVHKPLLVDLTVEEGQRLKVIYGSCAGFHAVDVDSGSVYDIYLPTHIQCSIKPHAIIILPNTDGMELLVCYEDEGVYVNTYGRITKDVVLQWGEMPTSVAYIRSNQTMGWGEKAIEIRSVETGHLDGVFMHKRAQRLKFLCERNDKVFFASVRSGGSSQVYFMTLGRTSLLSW
SMILES,inhibition [1],inhibition [2],inhibition [3],inhibition [4],inhibition [5],inhibition [6],inhibition [7],inhibition [8],inhibition [9],inhibition [10],inhibition [11],inhibition [12],inhibition [13],inhibition [14],inhibition [15],inhibition [16],inhibition [17],inhibition [18],inhibition [19],inhibition [20]
O=C(Nc1ccc(Oc2ccc3[nH]c(NC(=O)c4ccccc4)nc3c2)cc1)Nc1cc(C(F)(F)F)ccc1F,52.2%,5.11%,35.1%,8.01%,41%,3.06%,6.27%,-4.63%,19.2%,1.31%,12.4%,0.59%,13.9%,3.42%,40.8%,12.8%,50.2%,1.6%,19%,3.95%
Fc1ccc(-c2nc3n(c2-c2ccncc2)CCS3)cc1,1.45%,2.62%,0.16%,2.96%,3.11%,-0.13%,-0.14%,-8.34%,9.6%,-1.28%,1.43%,-0.42%,2.92%,-1.97%,13.6%,1.88%,6.87%,1.36%,6.73%,5.82%
CN1CCN(CCCNc2nc3ccc(Oc4ccc(NC(=O)Nc5cc(C(F)(F)F)ccc5F)cc4)cc3[nH]2)CC1,34%,1.65%,10.6%,4.05%,17.4%,1%,5.01%,-2.82%,20.8%,-1.66%,-0.34%,-0.75%,4.51%,-5.06%,23.7%,15.9%,53%,3.12%,8.26%,2.15%
O=C(Nc1n[nH]c2nc(-c3ccc(O)cc3)c(Br)cc12)C1CC1,12.3%,5.55%,14.5%,5.79%,16.4%,4.99%,9.15%,-1.54%,15.3%,5.34%,37.7%,4.29%,12.7%,2.12%,8.73%,16.2%,61.3%,7%,34.4%,32.2%
COc1cc(Nc2ncc(-c3ccccc3)o2)cc(OC)c1OC,23.1%,2.41%,28.3%,2.64%,25.2%,1.07%,16.2%,-2.24%,-1.01%,15.7%,75.5%,10.1%,50%,8.67%,71.8%,1.37%,11.1%,2.15%,11.5%,2.13%
O=C1Nc2ccccc2/C1=C/Nc1ccc(-n2cncn2)cc1,44.2%,11.7%,56.5%,12.5%,58.4%,3.04%,5.07%,-4.51%,47.9%,4.13%,36.3%,6.72%,27.7%,3.93%,44.8%,4.16%,12.6%,2.9%,12.6%,18.5%
